Records with an inconclusive call do not appear. Entries that show only a call come without a potency. The source made the active and inactive calls. The call rests on the fitted dose curve; in most records, active means well fitted inhibition curve with a large enough effect; inconclusive means small, poorly fitted or top-dose-only effect, or effect the other way; inactive means flat fitted curve, though single readings scatter.
Potency means the concentration at half of the fitted maximal effect.

In this test the target is Pyruvate kinase (Leishmania mexicana) (UniProt Q27686). Kind of test: Confirmation Assay for Inhibitors of Leishmania Mexicana Pyruvate Kinase (LmPK): for Probe SAR. As to conditions: purified LmPK, ATP generation, Kinase-Glo luminescence; series mostly up to 57.5 µM. The text has this: NIH Chemical Genomics Center [NCGC] Malcolm Walkinshaw, Hugh Morgan, Linda Gilmore University of Edinburgh, UK MLPCN Grant: 1 R03 MH085697-01 NCGC Assay Overview: Pyruvate kinase (L. Mexicana) (LmPK) enzyme was supplied as a highly purified (>95% pure) sulphate-free preparation from University of Edinburgh, UK and assayed for its ability to generate ATP from ADP using phosphoenolpyruvate (PEP) as a substrate. ATP generation was detected in a coupled reaction by luciferase-mediated luminescence, an ATP-dependent process. Pyruvate kinase substrates, PEP and ADP, were present in the assay at Km and approximately 10-fold below Km respectively. The enzyme was assayed at an intermediate level of activity to screen for both inhibitors and activators.
Sequence of Pyruvate kinase (Leishmania mexicana) (Q27686 whole entry, looked up): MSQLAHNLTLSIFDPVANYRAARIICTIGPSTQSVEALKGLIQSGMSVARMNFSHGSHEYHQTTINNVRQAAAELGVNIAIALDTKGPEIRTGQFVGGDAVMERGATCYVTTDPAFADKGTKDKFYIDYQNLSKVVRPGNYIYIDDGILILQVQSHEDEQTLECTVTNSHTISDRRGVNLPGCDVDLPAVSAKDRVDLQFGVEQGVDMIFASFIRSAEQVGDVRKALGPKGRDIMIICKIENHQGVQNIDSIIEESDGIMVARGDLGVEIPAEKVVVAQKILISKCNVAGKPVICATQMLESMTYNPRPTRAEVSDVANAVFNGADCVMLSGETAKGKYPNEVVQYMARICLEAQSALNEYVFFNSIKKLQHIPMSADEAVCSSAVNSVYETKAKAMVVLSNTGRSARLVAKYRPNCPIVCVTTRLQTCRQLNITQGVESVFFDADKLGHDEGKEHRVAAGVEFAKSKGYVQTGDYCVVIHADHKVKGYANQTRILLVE
NCGC Assay Protocol Summary: Three uL of enzyme mix (kept on ice) in assay buffer (50 mM Imidazole pH7.2, 50 mM KCl, 7 mM MgCl2, 0.01% Tween 20, 0.05% BSA) containing PEP (0.5 mM final concentration) and LmPK (0.1 nM final concentration) was dispensed into white solid bottom 1,536 well microtiter plates. 23 nL of compound were delivered by a pin tool and 1 uL of ADP mix in assay buffer (r.t; 0.1 mM final ADP concentration) was added. Plates were incubated at room temperature for 1 hour. Two uL of detection mix (Kinase-Glo, Promega; at 4 degree Celsius protected from light) was added and luminescence read by a ViewLux (Perkin Elmer) at 1 second exposure/plate. Data were normalized to the uninhibited and AC100 inhibition (no enzyme). To monitor activation, the first column contained a five-fold concentration of LmPK (0.5 nM).
For orientation: Kinase-Glo measures the ATP left after a reaction by luminescence.
For `O=S1(=O)N=C(Oc2cccc(C(F)(F)F)c2)c2ccccc21`, the Potency was 4.61 µM (active).
With `O=S1(=O)N=C(OCc2ccccc2)c2ccccc21` the entry was “inactive”.
The entry for `Cc1ccccc1Nc1c(-c2ccc(Cl)s2)nc2ccccn12` is “inactive”; for `CC(C)(C)c1ccc(SC2=NS(=O)(=O)c3ccccc32)cc1` it is 3.26 µM (active).
In the case of `COc1ccccc1N1C(=O)c2ccccc2C1=O`, the Potency entry is “inactive”.
The entry for `CCNc1cccc(S(=O)(=O)N2CCN(S(=O)(=O)c3ccc4c(c3)OCCO4)CC2)c1` is “inactive”; for `Cc1ccc(-c2nc3cccc(C)n3c2Nc2ccc(F)cc2)o1` it is “inactive”; for `COc1cccc(NS(=O)(=O)c2ccc3c(c2)CCC(=O)N3)c1` it is “inactive”.
As for `COc1ccc(NS(=O)(=O)c2ccc3c(c2)CCC(=O)N3)cc1`, the Potency result was “inactive”.
With `O=C1c2ccccc2C(=O)N1c1cccc(O)c1` the entry was “inactive”; with `Cc1ccc(C)c(OC2=NS(=O)(=O)c3ccccc32)c1`, 2.59 µM (active); with `O=S1(=O)N=C(Oc2ccc(C(F)(F)F)cc2)c2ccccc21`, 3.66 µM (active).
With `Cc1ccc2nc(-c3ccc(C)o3)c(Nc3ccc(F)cc3)n2c1` the entry was “inactive”.
With `O=C1CCc2cc(S(=O)(=O)Nc3ccc4c(c3)OCCO4)ccc2N1` the entry was “inactive”.
For the molecule `Cc1ccc(Nc2c(-c3ccc(C)o3)nc3cccc(C)n23)cc1`, the Potency entry is “inactive”.
With `Cc1ccc(NS(=O)(=O)c2cccc(C(=O)O)c2)cc1C` the entry was “inactive”.
With `O=S1(=O)N=C(Oc2ccccc2C(F)(F)F)c2ccccc21` the figure was 6.51 µM (active); with `Cc1ccc(Nc2c(-c3ccc(C)o3)nc3ccccn23)cc1`, “inactive”.
As for `Cc1cccc(NS(=O)(=O)c2ccc3c(c2)CCC(=O)N3)c1`, the Potency result was “inactive”.
With `O=C1c2ccccc2C(=O)N1c1cccc2ncccc12` the entry was “inactive”; with `O=C1NS(=O)(=O)C(c2ccccc2)C1c1ccccc1` (stereo not given), “inactive”; with `O=S1(=O)N=C(Oc2ccccc2Br)c2ccccc21`, 5.8 µM (active).
With `O=C1c2ccccc2C(=O)N1c1ccc2ncccc2c1` the entry was “inactive”.
With `Cc1ccc(NS(=O)(=O)c2cc3c(cc2F)NC(=O)CC3)cc1C` the entry was “inactive”.
Consider `Nc1ccc2c(c1)C(=O)NS2(=O)=O`, for which the Potency entry is “inactive”.
With `Cc1ccc(NS(=O)(=O)c2ccc3c(c2)CCC(=O)N3)cc1C`, the Potency result was “inactive”.
The figure for `O=C1c2ccccc2C(=O)C1c1nccc2ccccc12` is 18.3 µM (active).
With `Cc1ccc(NS(=O)(=O)c2ccc3c(c2)CCC(=O)N3)cc1` the entry was “inactive”; with `CN=c1nc(-c2ccccc2)n(-c2ccccc2)s1`, “inactive”; with `O=C1NS(=O)(=O)c2cc3c(cc21)C(=O)NS3(=O)=O`, “inactive”.
With `Cc1ccc(NS(=O)(=O)c2cc3c(cc2-c2ccco2)NC(=O)CO3)cc1C` the entry was “inactive”.
On to `Cc1ccc(NS(=O)(=O)c2ccc3c(c2)n(C)c(=O)n3C)cc1C`, for which the Potency result was “inactive”.
The entry for `COC(=O)c1ccccc1S(=O)(=O)Nc1ccc(OC)cc1` is “inactive”; for `Cc1ccc(OC2=NS(=O)(=O)c3ccccc32)cc1` it is 12.5 µM (active).
Consider `O=S1(=O)N=C(Oc2cccc(-c3ccccc3)c2)c2ccccc21`, for which the Potency is 3.26 µM (active).
The entry for `Cc1ccc2nc(-c3cccs3)c(Nc3ccccc3)n2c1` is “inactive”; for `Cc1ccn2c(NC3CCCCC3)c(-c3ccc(C)o3)nc2c1` it is “inactive”; for `COc1ccccc1NS(=O)(=O)c1ccc2c(c1)CCC(=O)N2` it is “inactive”.
The entry for `COc1ccc(N2C(=O)c3ccccc3S2(=O)=O)cc1` is “inactive”; for `O=C1c2ccccc2C(=O)N1c1nccs1` it is “inactive”.
